Consider 23 molecules from PubChem BioAssay (NCATS).

Structures are written as SMILES. Inconclusive results are not listed. The source made the active and inactive calls. Unless noted, calls follow the shape of the dose curve; as a rule, active = well fitted curve in the direction sought with a large enough effect; inconclusive = small, poorly fitted or top-dose-only effect, or another doubt; inactive = no such curve, though single readings can be large; an effect the other way counts as inactive or inconclusive.

A short description of experiment [1]: Primary qHTS for small molecule stabilizers of the endoplasmic reticulum resident proteome: Secreted ER Calcium Modulated Protein (SERCaMP) assay (AID 1508630). Summed up:
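GLuc-SERCaMP-expressing SH-SY5Y cells, pretreated 16 h with compound, are challenged with thapsigargin to empty ER calcium stores; after 4 h, coelenterazine is added directly to the medium and luminescence is imaged.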

Experiment [2] is described as follows: A High-Content qHTS Against Drug Library for the Identification of Small Molecules that Inhibit DYT1 Early Onset Primary Dystonia-Associated Cell Pathology (AID 1645839; calls by dose curve; also: potency is read from the fitted curve at half-maximal effect). Summed up: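 Flp-In T-REx 293 cells with tetracycline-inducible EGFP-delE hTOR1A (WT EGFP-hTOR1A as reference), 800 cells/well; compound added with tetracycline, 48 h at 37 C. Fixed, permeabilized cells imaged; %pathology (punctate TorsinA) primary, cell count counterscreen.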

The target of experiment [3] is Cytochrome P450 2D6 (Homo sapiens) (UniProt P10635). As to the kind of experiment: Cytochrome P450 family 2 subfamily D member 6 (CYP2D6) small molecule antagonists: luciferase biochemical (cell-free) qHTS assay (AID 1645840; active = well fitted curve in the direction sought with a large enough effect in the repeat runs; an effect the other way counts as inactive or inconclusive; also: nearly all actives have a fitted effect of over 55% in size; also: potency is read from the fitted curve at half-maximal effect). Summed up:
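P450-Glo luminescent screen: recombinant CYP2D6 enzyme–proluciferin substrate mix preincubated with compound 10 min at room temperature, then NADPH regeneration added for 1 h at room temperature. Detection reagent added for 20 min; luciferin light read as relative luminescence units.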

A further experiment addresses Papain (Carica papaya) (UniProt P00784). The experiment can be described thus: Primary qHTS assay for inhibitors of the protease papain (AID 1645873).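 Also: papain turnover of Z-FR-AMC read as the AMC fluorescence gain over 10 min; series mostly up to about 50 µM.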 In general terms: In qHTS, concentration-response curves come from the screen itself.
The nature of experiment [4]: Primary qHTS for inhibitors of nuclear receptor binding SET domain protein 2 (NSD2) in an isogenic RCH-ACV NSD2 p.E1099K mutant (9B) (AID 1645876). Also: nearly all actives have a fitted effect of over 70% in size.
The target of experiment [5] is Cytochrome P450 2C9 (Homo sapiens) (UniProt P11712). As to the kind of experiment: Cytochrome P450 family 2 subfamily C member 9 (CYP2C9) small molecule antagonists: luciferase biochemical (cell-free) qHTS assay (AID 1645842; active = well fitted curve in the direction sought with a large enough effect in the repeat runs; an effect the other way counts as inactive or inconclusive; also: nearly all actives have a fitted effect of over 55% in size; also: potency is read from the fitted curve at half-maximal effect). Summed up:
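Luminescence, after 20 min with luciferin detection reagent, reflected CYP2C9 turnover during a 1 h NADPH-driven reaction at 37C. Enzyme-substrate mix contained 0.4% bovine serum albumin and was preincubated with compound 10 min at room temperature.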

Cytochrome P450 2C9 (Homo sapiens), sequence (P11712 whole entry, looked up): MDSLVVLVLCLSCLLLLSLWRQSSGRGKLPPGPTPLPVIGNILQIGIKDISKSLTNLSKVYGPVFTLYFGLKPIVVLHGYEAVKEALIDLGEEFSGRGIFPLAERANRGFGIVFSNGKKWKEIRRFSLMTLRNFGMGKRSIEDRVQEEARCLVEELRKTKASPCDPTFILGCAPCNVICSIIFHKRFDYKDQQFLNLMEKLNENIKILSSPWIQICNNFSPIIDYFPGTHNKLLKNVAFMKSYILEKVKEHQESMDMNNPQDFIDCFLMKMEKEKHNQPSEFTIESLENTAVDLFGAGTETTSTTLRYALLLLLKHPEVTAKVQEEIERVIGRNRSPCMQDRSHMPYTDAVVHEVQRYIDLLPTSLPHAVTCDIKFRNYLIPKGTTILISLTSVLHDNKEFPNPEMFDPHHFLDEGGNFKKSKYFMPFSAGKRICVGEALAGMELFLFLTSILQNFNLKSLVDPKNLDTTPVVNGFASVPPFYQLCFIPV
Cytochrome P450 2D6 (Homo sapiens), sequence (P10635 whole entry, looked up): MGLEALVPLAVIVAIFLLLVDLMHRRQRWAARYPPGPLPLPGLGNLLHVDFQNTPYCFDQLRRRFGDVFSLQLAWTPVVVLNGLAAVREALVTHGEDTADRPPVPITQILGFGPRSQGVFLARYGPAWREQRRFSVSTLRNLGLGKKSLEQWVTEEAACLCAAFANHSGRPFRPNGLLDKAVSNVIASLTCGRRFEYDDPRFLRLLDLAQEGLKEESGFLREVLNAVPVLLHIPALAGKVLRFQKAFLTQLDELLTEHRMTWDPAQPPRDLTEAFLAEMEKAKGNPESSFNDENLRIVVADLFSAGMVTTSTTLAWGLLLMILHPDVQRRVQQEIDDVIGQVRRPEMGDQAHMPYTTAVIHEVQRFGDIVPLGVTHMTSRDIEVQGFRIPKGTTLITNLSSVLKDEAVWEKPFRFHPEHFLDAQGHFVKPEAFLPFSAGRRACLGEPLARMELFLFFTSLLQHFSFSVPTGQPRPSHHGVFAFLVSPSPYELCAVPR
Papain (Carica papaya), sequence (P00784 whole entry, looked up, the tested form may be a part): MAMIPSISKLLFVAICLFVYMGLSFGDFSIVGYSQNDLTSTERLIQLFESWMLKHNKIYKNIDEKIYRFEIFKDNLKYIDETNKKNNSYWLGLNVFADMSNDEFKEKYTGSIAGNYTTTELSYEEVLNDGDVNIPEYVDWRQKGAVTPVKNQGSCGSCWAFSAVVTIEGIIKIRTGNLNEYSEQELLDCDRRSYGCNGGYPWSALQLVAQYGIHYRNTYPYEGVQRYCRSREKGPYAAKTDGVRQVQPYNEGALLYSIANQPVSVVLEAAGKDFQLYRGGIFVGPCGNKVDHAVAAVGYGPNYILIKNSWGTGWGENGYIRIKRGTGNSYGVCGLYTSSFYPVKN

As to `N#CC1(c2ccc(NC(=O)c3cccnc3NCc3ccncc3)cc2)CCCC1`, the Potency entry in experiment [1] was “inactive”.
As to `CC(=O)CCCCn1c(=O)c2c(ncn2C)n(C)c1=O`, the Potency entry in experiment [1], in experiment [2], in experiment [3] and in experiment [4] was “inactive” each time. Moreover, the outcome with Papain (Carica papaya) was inactive.
`CC=C(C)C(=O)O[C@H]1C(C)=C[C@]23C(=O)[C@@H](C=C(CO)[C@@H](O)[C@]12O)[C@H]1[C@@H](C[C@H]3C)C1(C)C`: the Potency result in experiment [1] was “inactive”.
Take `COc1ccc(-c2oc3c(CC=C(C)C)c(OC4O[C@H](CO)[C@@H](O)[C@H](O)[C@@H]4O)cc(O)c3c(=O)c2OC2O[C@@H](C)[C@H](O)[C@@H](O)[C@@H]2O)cc1` (stereo not given in full): the Potency entry in experiment [1] was “inactive”.
As for `CCN(CC)CCNC(=O)c1ccc(N)cc1`, the Potency result in experiment [1], in experiment [2], in experiment [3] and in experiment [4] was “inactive” throughout.
For `CC(=O)O[C@]1(C(C)=O)CC[C@@H]2[C@@H]3C[C@H](C)C4=CC(=O)CC[C@]4(C)[C@H]3CC[C@@]21C`, the Potency result in experiment [1] is “inactive”.
Consider `CCN(CC)C(=O)c1ccc(O)c(OC)c1`, for which the Potency result in experiment [1], in experiment [2], in experiment [3], in experiment [5] and in experiment [4] was “inactive” throughout. Besides, in the experiment with Papain (Carica papaya), the result was inactive.
Turning to `CO[C@H]1C[C@@H]2CC[C@@H](C)[C@@](O)(O2)C(=O)C(=O)N2CCCC[C@@H]2C(=O)O[C@H]([C@@H](C)C[C@@H]2CC[C@H](O)[C@H](OC)C2)CC(=O)[C@H](C)C=C(C)[C@@H](O)[C@@H](OC)C(=O)[C@H](C)C[C@H](C)C=CC=CC=C1C`, the Potency result in experiment [1] was “inactive”.
In the case of `C[N+](C)(C)CCCCCC[N+](C)(C)C`, the Potency entry in experiment [1], in experiment [2], in experiment [3], in experiment [5] and in experiment [4] was “inactive” in each case. In addition, the result in the experiment with Papain (Carica papaya) was inactive.
`O=C(NCCN1CCOCC1)c1ccc(Cl)cc1`: the Potency result in experiment [1], in experiment [2] and in experiment [4] was “inactive” in each case. Besides, the Potency in experiment [3] is 9.77 µM (active). Besides, the result with Papain (Carica papaya) was inactive.
For the molecule `NCCS`, the Potency entry in experiment [1], in experiment [2], in experiment [3], in experiment [5] and in experiment [4] was “inactive” throughout. Further, the molecule was called inactive in the experiment with Papain (Carica papaya).
For the molecule `O=C(O)c1cc(-c2ccccc2)nc2ccccc12`, the Potency result in experiment [1], in experiment [2], in experiment [3] and in experiment [4] was “inactive” each time.
Turning to `CCN1CCC[C@H]1CNC(=O)c1cc(S(N)(=O)=O)ccc1OC`, the Potency result in experiment [1], in experiment [2], in experiment [3] and in experiment [4] was “inactive” throughout. Besides, the outcome in the experiment with Papain (Carica papaya) was inactive.
As for `CN1C[C@H]2c3ccccc3Oc3ccc(Cl)cc3[C@@H]2C1`, the Potency result in experiment [1] and in experiment [5] was “inactive” in each case. For the same molecule, the Potency in experiment [2] is 11.2 µM (active); in experiment [3], 0.0062 µM (active).
For the molecule `O=C1NC(=O)C(c2ccccc2)(c2ccccc2)N1`, the Potency entry in experiment [1], in experiment [2], in experiment [3] and in experiment [4] was “inactive” in each case. Also, the molecule was called inactive with Papain (Carica papaya).
Regarding `CC(C)OC(=O)C(C)(C)Oc1ccc(C(=O)c2ccc(Cl)cc2)cc1`, the Potency result in experiment [1], in experiment [2], in experiment [3] and in experiment [4] was “inactive” each time. Besides, the Potency in experiment [5] is 2.45 µM (active). For the same molecule, the call with Papain (Carica papaya) was inactive.
Take `Clc1ccc(Cn2c(CN3CCCC3)nc3ccccc32)cc1`: the Potency result in experiment [1] and in experiment [2] was “inactive” throughout. The Potency in experiment [3] was 0.309 µM (active); in experiment [5], 12.3 µM (active). For the same molecule, the molecule was called inactive with Papain (Carica papaya).
Consider `C[C@]12CCC3c4ccc(O)cc4CCC3C1CCC2=O` (stereo not given in full), for which the Potency entry in experiment [1] was “inactive”.
Still for that read-out and setting: as for `O=c1cc(-c2ccccc2)oc2cc(O)c(O)c(O)c12`, the entry is “inactive”.
`N#C[C@H]1C[C@H]2C[C@@H]2N1C(=O)[C@@H](N)C12CC3CC(CC(O)(C3)C1)C2`: the Potency entry in experiment [1], in experiment [2] and in experiment [3] was “inactive” throughout.
Regarding `CC(=O)O[C@]1(C(C)=O)CC[C@H]2[C@@H]3C=C(Cl)C4=CC(=O)[C@@H]5C[C@@H]5[C@]4(C)[C@H]3CC[C@@]21C`, the Potency result in experiment [1], in experiment [2] and in experiment [3] was “inactive” throughout. Also, in experiment [5], the Potency is 9.77 µM (active).
Take `C[C@@H](O)[C@H]1C(=O)N2C(C(=O)O)=C(S[C@@H]3CN[C@H](C(=O)N(C)C)C3)[C@H](C)[C@H]12`: the Potency entry in experiment [1], in experiment [2], in experiment [3] and in experiment [4] was “inactive” each time.
Regarding `c1ccc2c(Cc3c[nH]c4ccccc34)c[nH]c2c1`, the Potency entry in experiment [1] is “inactive”.
